Screening results: PubChem BioAssay, National Center for Advancing Translational Sciences (NCATS)
SARS PLP yeast: qHTS of Yeast-based Assay for SARS-CoV PLP; Potency, µM (doses to about 32.9 µM), for the others: at the highest dose activity, positive = growth rescue, actives largely listed as activators; AID 485353, 2010; S. cerevisiae expressing SARS-CoV PLpro, growth rescue; actives 0.19% (n = 330,000); note: potency is the fitted concentration of half-maximal effect; 0% is about no effect; nearly all actives have a fitted effect of over 55% in size
NS1 function inh: qHTS Assay for Inhibitors of Influenza NS1 Protein Function | AID 2326, 2010 | actives 0.4% (n = 270,000) | Potency, µM (titrated, usually from 46.1 µM), for the others: top-dose activity, positive = more growth; note: potency is the fitted concentration of half-maximal effect; actives are rising curves; nearly all actives have a fitted effect of over 50% in size
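In this qHTS, NS1 from influenza A is expressed in budding yeast, where it slows growth. Cells are switched from glucose to 2% galactose medium (pH 6.0, -URA), treated with compound, and growth recovery is read at OD600.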
Cycloheximide cs: Cycloheximide Counterscreen for Small Molecule Inhibitors of Shiga Toxin; cell reporter, cycloheximide protein synthesis inhibition counterscreen; max response, %; actives 12% (n = 300,000); AID 2314, 2010; in the data active = max response mostly above about 13%, no sharp cut-off; inactive = mostly below about 14%; note: read at 38.3 µM for the half of the compounds with a filed dose; 0% is about no effect
Shiga inhibitor: A qHTS for Small Molecule Inhibitors of Shiga Toxin; AID 2315, 2010; inhibition, % at 38.7 µM; actives 9.2% (n = 290,000); Vero cells, Shiga toxin protein synthesis inhibition reporter; in the data active = inhibition mostly above about 28%, no sharp cut-off; inactive = mostly below about 43%; note: 0% is about no effect
Active calls of the source: *; ? = inconclusive; · = no result shown; + = active, no number. Only some compounds are listed: those with a hit (about 12% of all), similar ones and a draw of the others. Unless noted, calls come from the whole dose curve.

SMILES	SARS PLP yeast	NS1 function inh	Cycloheximide cs	Shiga inhibitor
CCOC(=O)c1nc(C)n(-c2ccc(Cl)cc2)n1	-7%	1%	20*	12
COc1ccc(CNC(=O)C(C)N2CCN(c3ccc(C(C)=O)cc3)CC2)cc1 (configuration not stated)	0%	12%	17*	35
O=S1(=O)C=C(Sc2nc3ccccc3s2)c2ccccc21	-23%	?	77*	76*
Cc1ccc(CNc2cccnc2)cc1	0%	-3%	43*	38*
Cc1ccc2c(c1)NC(=O)CC(c1ccccc1)=N2	-21%	-14%	40*	63*
Oc1ccc(N=Nc2ccccc2C(F)(F)F)c2cccnc12	2%	1%	-6	-4
Cc1cc(C)nc(NS(=O)(=O)c2ccc(NC(=O)c3ccc4c(c3)OCO4)cc2)n1	7%	-1%	5	-12
Cc1nc(CCNS(=O)(=O)c2cccs2)cs1	8%	-3%	5	-4
C=C(C)[C@H]1CC=C(CO)CC1	·	·	4	22
CC(C)(C)Sc1ccc([N+](=O)[O-])cc1C(=O)Nc1ccncc1	0%	0%	13	52*
c1cc(-c2nc3ccccc3o2)nc(-c2nc3ccccc3o2)c1	·	2%	·	·
O=S(=O)(Nc1ccc(-c2nc3cccnc3s2)cc1)c1cccs1	0%	11%	28*	36
CCOc1ccccc1NC(=O)c1ccc(NC(=O)c2ccco2)cc1	-43%	-5%	13*	51
Oc1ccccc1-c1nnc2n1CCCCC2	0%	6%	-3	-11
CC(=O)Nc1ccc(C(=O)Nc2cccc(S(=O)(=O)N(C)c3ccccc3)c2)cc1	9%	·	·	·
CCCCC(C(=O)NC1CCCC1)N(C(=O)c1snc(C(N)=O)c1N)c1ccc(OCC)cc1 (configuration not stated)	4%	2%	-5	34
O=C(CN1C(=O)NC2(CCCCC2)C1=O)Nc1ccc2[nH]c(=O)[nH]c2c1	-10%	·	·	·
O=C1CC(NC23CC4CC(CC(C4)C2)C3)C(=O)N1c1ccc2c(c1)OCO2 (configuration not stated)	-9%	4%	2	12
CN(CCN1CCOCC1)C(=O)c1cc(COc2ccc(F)c(F)c2)on1	-1%	4%	34*	88
OCCC1CN(Cc2ccc(Oc3ncccn3)cc2)CCN1C1CCCCC1 (configuration not stated)	1%	-2%	-1	-1
CCCCN(C(=O)c1cccc(S(=O)(=O)N2CCN(Cc3ccccc3)CC2)c1)c1ccccc1	2%	6%	6	12
C=C(C)CN=c1scc(C)n1/N=C/c1ccco1	?	-10%	2	10
CC(C)CC(=O)Nc1ccccc1-c1nnn(CC(=O)N2CCOCC2)n1	-1%	-3%	-1	2
Cc1cc(C(=O)CSc2ncccn2)c(C)n1Cc1ccco1	-2%	·	46*	79*
CCOC(=O)c1cn[nH]c1NC(=S)Nc1ccc(Cl)cc1	-3%	-10%	58*	58*
SMILES	SARS PLP yeast	NS1 function inh	Cycloheximide cs	Shiga inhibitor
COc1cccc(N2CCN(c3ncccn3)CC2)c1	11%	-1%	60*	45*
COCCn1c(CN2CCN(C(=O)c3ccco3)CC2)nc2c1c(=O)n(C)c(=O)n2C	0%	2%	-5	-5
Fc1ccc(-c2nnn(Cc3ccc(F)cc3Cl)n2)cc1	-4%	-7%	24*	105*
CCc1cc2c(=O)n(-c3ccc(C)cc3)cnc2s1	12%	2%	53*	74*
CC1(C)CC(=O)C(C=Nc2ccc(NC3=C(C#N)C(=O)CC(C)(C)C3)cc2)=C(O)C1	2%	6%	4	-8
CSc1cccc(NC(=O)c2ccccn2)c1	-7%	·	37*	103*
Cc1cccc(Oc2coc3cc(OC(=O)c4cccs4)ccc3c2=O)c1	1%	5%	29*	50*
CCOc1ccc(C2C(C(=O)c3ccco3)=C(O)C(=O)N2CCCn2ccnc2)cc1 (configuration not stated)	?	-14%	33*	+
CC(=O)OCC(NC(=O)C(Cc1ccccc1)NC(=O)OC(C)(C)C)C1OC(n2cc(C)c(=O)[nH]c2=O)C(OC(C)=O)C1OC(C)=O (configuration not stated)	·	·	11	-14
COc1ccc(/C(N)=N/OC(=O)CCCc2ccccc2)cc1OC	-13%	0%	27*	21
Cc1ccc(/C(N)=N/OC(=O)c2ccc(F)cc2)cc1	-41%	-27%	49*	91*
Cc1ccccc1NC(=O)NC1(C(=O)N2CCN(C)CC2)CCCCC1	1%	10%	-7	7
NNC(=O)c1nc[nH]c1C(=O)Nc1ccccn1	14µM*	7%	-2	1
O=C(CCc1nnc(CCCc2ccccc2)o1)NCCCC1CCCC1	-2%	-1%	41*	120*
Cc1csc(=O)n1CCC(=O)N(C)Cc1c(F)cccc1Cl	-2%	·	·	·
O=C(CSc1nnc(SCc2ccc(Cl)cc2)s1)N/N=C/c1ccc(Cl)cc1Cl	-3%	·	33*	55*
O=Cc1cn(CCOc2ccccc2F)c2ccccc12	-11%	15%	25*	49*
CCOc1cc(/C=C/c2ccc3cccc([N+](=O)[O-])c3n2)cc(Cl)c1O	3%	7%	11*	22
N=C(N)SC(c1ccccc1)c1ccccc1	·	-6%	·	·
CCOC(=O)c1c(N)sc(C(=O)N2CCCCC2)c1C	8%	3%	2	12
COc1ccc(CCNC(=O)C/C(C)=N/NC(=O)c2cnccn2)cc1	-3%	1%	36*	41*
COc1ccccc1Nc1nc(-c2cccc(N3C(=O)c4ccccc4C3=O)c2)cs1	?	?	1	-4
O=C(COCc1cc(-c2ccc3c(c2)OCO3)on1)N1CCCCC1	-2%	21%	68*	76*
CC1(C)CC(NC(=O)COc2ccc([N+](=O)[O-])cc2)CC(C)(C)N1	0%	·	-3	-6
O=C(Cc1ccccc1)N/N=C/c1ccccc1Cl	-4%	-33%	41*	53
Cc1ccc(C(=O)/C=C/Nc2ccccc2C(N)=O)cc1	-23%	-20%	19*	24
N/C(=N\OC(=O)c1cccc(F)c1)c1ccccn1	-8%	-27%	1	17
O=C1C(Cl)=C(N2CCCCCC2)C(=O)N1c1ccccc1	-7%	-70%	25*	46
COC(=O)c1c(NC(=O)c2cccs2)sc2c1CCC(C)C2 (configuration not stated)	1%	-24%	-3	34
COc1ccccc1C(=O)Nc1ccc2oc(-c3ccc(F)cc3)nc2c1	-9%	-14%	-1	38
